# According to PubChem BioAssay AID1347422 (Sanford-Burnham Center for Chemical Genomics, 2020):
# The full ranking holds about 1,000 compounds; the median of “thermal shift dTm” is about 0.19, and the highest 2% start at about 1.7. The sample holds the highest values, similar compounds and a random draw of the others, so the mix is not that of the screen. Calls of active or inactive are those of the source.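 How the source made its calls: active means mean rise in melting temperature of at least 1 degC over same-plate control wells; inactive means below that, where a call was filed.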
# Molecular target: Sulfhydryl oxidase 1 (Homo sapiens) (UniProt O00391)
# Assay: ligand-induced melting shift of human QSOX1 – biophysical, protein thermal shift, single concentration, QSOX1 inhibitor project, confirmation (AID 1347422);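 further: dTm is compound Tm minus mean Tm of DMSO-only wells on that plate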
# Details: recombinant hQSOX1 thermal shift, Sypro Orange, at 25 µM, stronger effect = higher value
# Sequence of Sulfhydryl oxidase 1 (Homo sapiens) (O00391 whole entry, looked up): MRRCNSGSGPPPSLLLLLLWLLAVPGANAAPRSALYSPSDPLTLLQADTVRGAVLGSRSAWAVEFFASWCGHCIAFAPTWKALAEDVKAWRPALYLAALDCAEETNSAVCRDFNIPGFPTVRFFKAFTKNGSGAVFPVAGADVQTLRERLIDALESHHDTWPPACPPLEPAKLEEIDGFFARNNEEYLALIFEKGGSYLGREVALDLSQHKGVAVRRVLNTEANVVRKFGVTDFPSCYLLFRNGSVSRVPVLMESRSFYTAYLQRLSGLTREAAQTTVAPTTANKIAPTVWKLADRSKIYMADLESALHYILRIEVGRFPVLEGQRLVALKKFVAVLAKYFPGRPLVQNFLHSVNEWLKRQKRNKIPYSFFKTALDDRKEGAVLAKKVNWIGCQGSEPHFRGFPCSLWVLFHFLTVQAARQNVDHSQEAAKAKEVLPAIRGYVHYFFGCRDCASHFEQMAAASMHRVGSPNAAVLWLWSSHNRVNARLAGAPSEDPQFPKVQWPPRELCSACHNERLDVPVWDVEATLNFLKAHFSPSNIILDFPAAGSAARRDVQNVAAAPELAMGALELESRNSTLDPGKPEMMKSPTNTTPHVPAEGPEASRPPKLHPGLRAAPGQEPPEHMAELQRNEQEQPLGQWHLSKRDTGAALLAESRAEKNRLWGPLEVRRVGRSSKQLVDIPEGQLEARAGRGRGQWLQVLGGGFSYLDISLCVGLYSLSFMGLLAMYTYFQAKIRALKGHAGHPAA
row,Structure (SMILES),thermal shift dTm
1,O=c1nc2n(c3cc(Cl)ccc13)CC(O)=C2c1ccccc1,1.08 °C (active)
2,COc1ccc2[nH]cc(CCNC(=O)c3cccc(Cl)c3)c2c1,1.74 °C (active)
3,Cc1cc(C(=O)OCC(=O)Nc2ccc(Cl)cc2)c2ccccc2n1,-0.03 °C (inactive)
4,CCc1ccc2c(c1)C(OC(C)=O)C(C)(C)C(c1cccc(Br)c1)N2 (stereo not given),0.44 °C
5,CCC(c1ccc(OC)cc1)N(CC)C(=O)Nc1ccccc1 (stereo not given),0.14 °C
6,Oc1ccccc1C=Nc1ccc(Cc2ccc(N=Cc3ccccc3O)c(O)c2)cc1O,0.01 °C
7,COc1cccc(NC(=O)Nc2ccc(Cc3ccncc3)cc2)c1,0.38 °C
8,O=C(Nc1ccc2[nH]ncc2c1)c1cccc(F)c1,1.63 °C (active)
9,Cc1ccc(O)c(-c2cc(-c3ccccc3)n[nH]2)c1,0.01 °C
10,CCc1nc2sc(C(=O)c3ccccc3)c(N)c2c2c1CCCC2,0.11 °C
11,CC(=O)Nc1ccc(NC(=O)c2nnn(-c3cccc(Cl)c3)c2N)cc1,0.55 °C
12,CCN(C(=O)Nc1ccc(Cl)cc1)c1nnc(-c2ccccc2)s1,0.16 °C
13,O=S(=O)(NCCC1=CCCCC1)c1ccc(Cl)s1,0.17 °C
14,O=C(NCCc1ccccc1)c1ccc(NC(=O)C2CC2)cc1,0.04 °C
15,CCCc1cc(=O)[nH]c(N2CCN(Cc3ccc4c(c3)OCO4)CC2)n1,0.02 °C
16,Cc1ccc(Nc2nc(-c3sc(C)nc3C)cs2)nc1,0.16 °C
17,COc1ccc(C)cc1NC(=O)Nc1ccc(OC(F)F)c(Cl)c1,-0.79 °C (inactive)
18,CCOc1ccc(NC(=O)Nc2cc(F)ccc2C)cc1,2.14 °C (active)
19,COc1ccc(NC(=O)Nc2ccc(C)cc2C)cc1,0.05 °C
20,CC(=O)Oc1ccc(-c2csc(Nc3ccccc3F)n2)cc1,0.35 °C
21,Cc1ccccc1OCc1nc(-c2cccc(NC(=O)c3ccco3)c2)no1,0.57 °C
22,COc1ccc(C(=O)Nc2ccc(Cl)c(C)n2)cc1Cl,1.85 °C (active)
23,C=CCSC1=N/C(=C\c2ccc(-c3cccc(Cl)c3)o2)C(=O)S1,0.63 °C
24,COc1ccc(-c2noc(-c3cccc(NC(C)=O)c3)n2)cc1,0.24 °C
25,O=C(NCCO)Nc1ccc(Cl)c(Cl)c1,0 °C (inactive)
26,Fc1ccc(-c2nc(-c3cccs3)c(-c3cccs3)[nH]2)cc1,3.34 °C (active)
27,CCc1ccc(NC(=O)COc2ccccc2F)cc1,0.24 °C
28,CCCC(=O)NC(c1ccccc1OC)c1c(OC(=O)COc2ccccc2)ccc2ccccc12 (stereo not given),-0.13 °C (inactive)

row,Structure (SMILES),thermal shift dTm
1,CCOc1ccc(NC(=O)Nc2cc(C)ccc2OC)cc1,0.34 °C
2,Cc1ccc(-c2noc(CNC(=O)C34CC5CC(CC(C5)C3)C4)n2)cc1,0.16 °C
3,Cc1ccc(CN2CCC(C(=O)Nc3cccc(-c4ccn[nH]4)c3)CC2)o1,0.19 °C
4,Cc1cccc(Nc2nc3ccc(C)cc3n3cnnc23)c1,0.19 °C
5,CCOc1ccc(NC(=O)Nc2cc(C)ccc2F)cc1,2.42 °C (active)
6,Cc1ccc2[nH]cc(CCNC(=O)c3ccccc3Cl)c2c1,-0.13 °C (inactive)
7,CCOc1ccc(NC(=O)Nc2cnccn2)cc1,0.09 °C
8,Cc1ccc(Nc2nc(C3(C)CC4(CC(C)OC4=O)C(=O)O3)cs2)cc1 (stereo not given),0.11 °C
9,CCOc1ccc(NC(=S)N2CCC(C(N)=O)CC2)cc1,-0.13 °C (inactive)
10,O=C(NCc1ccc(Cl)c(Cl)c1)c1ccc(Br)cc1,-0.13 °C (inactive)
11,COc1ccccc1C(=O)NC(=S)Nc1ccc(NC(=O)C(C)C)cc1,0.11 °C
12,O=C(NC1CC(=O)N(Cc2cccc3ccccc23)C1)C(=O)c1ccccc1 (stereo not given),0.23 °C
13,Cc1ccc(/C=C/C(=O)NCC(C)NC(=O)/C=C/c2ccc(C)cc2)cc1 (stereo not given),0.45 °C
14,O=C(Nc1ccc(Cl)cc1)Nc1cccc(C(=O)NCc2ccco2)c1,3.11 °C (active)
15,CCOc1ccc(/C=C/C(=O)Nc2ccc(OC)cc2OC)cc1,0.02 °C
16,O=C1OC(c2ccccc2)OC(=O)C1=Cc1ccc(-c2cccc(C(F)(F)F)c2)o1 (stereo not given),1.07 °C (active)
17,O/N=C/c1cc(Cl)ccc1OCc1ccc(F)cc1,0.34 °C
18,CCc1ccc(NC(=O)Nc2cc(F)ccc2F)cc1,-15.7 °C (inactive)
19,CC(=O)Nc1ccc(NC(=O)CCc2nc(-c3ccccc3)no2)cc1,0.14 °C
20,O=C(Nc1ccccc1C(=O)O)c1cccc(S(=O)(=O)Nc2ccccc2)c1,1.23 °C (active)
21,NC(=O)c1ccc(NC(=O)c2cccc(C(F)(F)F)c2)cc1,0.7 °C
22,COc1cccc(C(=O)NCCc2c[nH]c3ccc(C)cc23)c1,0.07 °C
23,Cc1ccc(Nc2nc(C3CC(CC(C)C)C(=O)O3)cs2)cc1 (stereo not given),-0.09 °C (inactive)
24,NC(=O)c1cn(-c2ccccc2)nc1-c1cccc(Br)c1,-0.72 °C (inactive)
25,O=C(Nc1ccc(Cl)cc1)Nc1ccccc1OC(F)F,0.25 °C
26,CCOC(=O)c1sc(NC(=O)CSc2nc(SC)ns2)nc1C,0.19 °C
27,Cc1ccc(-c2noc(CNC(=O)c3ccc4ccccc4c3)n2)cc1,-0.08 °C (inactive)
